About 7,900 targets were measured; listed, in parts, are those with a hit and a random draw of the rest. About 0.6% of all pairs of compound and target were hits. A number with no mark means an inactive call.

Sequence of UniProt P04183 (P04183 whole entry, looked up): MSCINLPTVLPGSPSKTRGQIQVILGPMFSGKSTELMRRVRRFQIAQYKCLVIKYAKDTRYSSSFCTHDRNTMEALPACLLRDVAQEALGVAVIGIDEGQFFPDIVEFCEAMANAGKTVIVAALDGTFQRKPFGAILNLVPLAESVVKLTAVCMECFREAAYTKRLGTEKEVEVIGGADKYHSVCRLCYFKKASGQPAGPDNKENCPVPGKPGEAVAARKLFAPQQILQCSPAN
Sequence of UniProt P40763 (P40763 whole entry, looked up): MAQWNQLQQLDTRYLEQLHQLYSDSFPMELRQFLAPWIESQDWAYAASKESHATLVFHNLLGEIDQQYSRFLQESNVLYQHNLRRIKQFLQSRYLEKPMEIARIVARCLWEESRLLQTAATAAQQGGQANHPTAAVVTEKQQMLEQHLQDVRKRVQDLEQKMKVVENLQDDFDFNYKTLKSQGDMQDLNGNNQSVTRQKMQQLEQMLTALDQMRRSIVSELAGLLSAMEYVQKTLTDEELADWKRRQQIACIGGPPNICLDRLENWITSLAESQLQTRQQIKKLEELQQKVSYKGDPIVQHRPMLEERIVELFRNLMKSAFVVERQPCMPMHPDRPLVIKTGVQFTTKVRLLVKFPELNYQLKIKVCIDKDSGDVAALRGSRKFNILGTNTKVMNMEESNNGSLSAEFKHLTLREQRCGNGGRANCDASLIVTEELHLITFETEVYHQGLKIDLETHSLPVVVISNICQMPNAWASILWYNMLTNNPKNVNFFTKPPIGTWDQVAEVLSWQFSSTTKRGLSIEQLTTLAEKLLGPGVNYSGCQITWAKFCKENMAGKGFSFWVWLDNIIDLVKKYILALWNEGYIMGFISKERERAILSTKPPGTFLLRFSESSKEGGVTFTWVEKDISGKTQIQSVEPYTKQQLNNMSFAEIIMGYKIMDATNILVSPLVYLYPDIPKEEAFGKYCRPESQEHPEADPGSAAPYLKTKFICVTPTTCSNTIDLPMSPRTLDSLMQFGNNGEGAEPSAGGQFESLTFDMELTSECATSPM
Sequence of UniProt P51692 (P51692 whole entry, looked up): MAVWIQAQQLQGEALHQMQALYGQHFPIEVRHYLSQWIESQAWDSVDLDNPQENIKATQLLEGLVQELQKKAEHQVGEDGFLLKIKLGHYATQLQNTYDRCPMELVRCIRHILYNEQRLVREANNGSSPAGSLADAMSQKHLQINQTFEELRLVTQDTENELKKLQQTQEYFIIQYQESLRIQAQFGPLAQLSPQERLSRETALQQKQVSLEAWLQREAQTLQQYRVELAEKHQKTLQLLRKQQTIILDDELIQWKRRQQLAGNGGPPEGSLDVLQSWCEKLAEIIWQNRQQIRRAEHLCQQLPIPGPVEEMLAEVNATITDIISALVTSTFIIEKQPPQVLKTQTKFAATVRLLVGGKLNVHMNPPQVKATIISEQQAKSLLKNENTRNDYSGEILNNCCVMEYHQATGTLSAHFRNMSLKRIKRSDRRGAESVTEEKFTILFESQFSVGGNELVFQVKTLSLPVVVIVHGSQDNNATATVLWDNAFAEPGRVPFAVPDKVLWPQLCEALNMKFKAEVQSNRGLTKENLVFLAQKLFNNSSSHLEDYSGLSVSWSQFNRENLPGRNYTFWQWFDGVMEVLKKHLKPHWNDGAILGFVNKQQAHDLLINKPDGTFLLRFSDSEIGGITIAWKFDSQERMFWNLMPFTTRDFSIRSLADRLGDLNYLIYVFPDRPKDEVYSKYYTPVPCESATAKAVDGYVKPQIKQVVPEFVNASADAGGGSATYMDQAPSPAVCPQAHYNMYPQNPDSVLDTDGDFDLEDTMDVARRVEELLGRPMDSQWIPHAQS
Sequence of UniProt P56962 (P56962 whole entry, looked up): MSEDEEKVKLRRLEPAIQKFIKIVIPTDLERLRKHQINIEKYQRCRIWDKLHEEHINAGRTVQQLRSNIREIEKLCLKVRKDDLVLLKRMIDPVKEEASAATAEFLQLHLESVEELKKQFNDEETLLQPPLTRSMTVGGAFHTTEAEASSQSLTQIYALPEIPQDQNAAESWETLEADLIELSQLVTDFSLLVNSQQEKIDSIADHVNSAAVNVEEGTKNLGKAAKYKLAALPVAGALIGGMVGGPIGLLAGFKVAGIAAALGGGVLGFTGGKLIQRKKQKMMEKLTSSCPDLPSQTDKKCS
Sequence of UniProt Q969G3 (Q969G3 whole entry, looked up): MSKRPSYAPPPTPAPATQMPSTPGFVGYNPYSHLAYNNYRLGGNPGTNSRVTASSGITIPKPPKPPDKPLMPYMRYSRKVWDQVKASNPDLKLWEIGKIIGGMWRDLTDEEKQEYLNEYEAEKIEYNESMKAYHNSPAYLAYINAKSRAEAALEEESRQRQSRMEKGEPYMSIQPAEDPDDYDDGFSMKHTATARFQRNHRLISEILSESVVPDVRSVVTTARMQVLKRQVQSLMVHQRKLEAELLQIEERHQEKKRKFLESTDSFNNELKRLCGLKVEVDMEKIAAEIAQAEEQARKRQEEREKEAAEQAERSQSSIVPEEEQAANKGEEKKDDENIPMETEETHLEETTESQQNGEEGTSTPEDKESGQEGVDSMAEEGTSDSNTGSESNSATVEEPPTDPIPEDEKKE
Sequence of UniProt Q13395 (Q13395 whole entry, looked up): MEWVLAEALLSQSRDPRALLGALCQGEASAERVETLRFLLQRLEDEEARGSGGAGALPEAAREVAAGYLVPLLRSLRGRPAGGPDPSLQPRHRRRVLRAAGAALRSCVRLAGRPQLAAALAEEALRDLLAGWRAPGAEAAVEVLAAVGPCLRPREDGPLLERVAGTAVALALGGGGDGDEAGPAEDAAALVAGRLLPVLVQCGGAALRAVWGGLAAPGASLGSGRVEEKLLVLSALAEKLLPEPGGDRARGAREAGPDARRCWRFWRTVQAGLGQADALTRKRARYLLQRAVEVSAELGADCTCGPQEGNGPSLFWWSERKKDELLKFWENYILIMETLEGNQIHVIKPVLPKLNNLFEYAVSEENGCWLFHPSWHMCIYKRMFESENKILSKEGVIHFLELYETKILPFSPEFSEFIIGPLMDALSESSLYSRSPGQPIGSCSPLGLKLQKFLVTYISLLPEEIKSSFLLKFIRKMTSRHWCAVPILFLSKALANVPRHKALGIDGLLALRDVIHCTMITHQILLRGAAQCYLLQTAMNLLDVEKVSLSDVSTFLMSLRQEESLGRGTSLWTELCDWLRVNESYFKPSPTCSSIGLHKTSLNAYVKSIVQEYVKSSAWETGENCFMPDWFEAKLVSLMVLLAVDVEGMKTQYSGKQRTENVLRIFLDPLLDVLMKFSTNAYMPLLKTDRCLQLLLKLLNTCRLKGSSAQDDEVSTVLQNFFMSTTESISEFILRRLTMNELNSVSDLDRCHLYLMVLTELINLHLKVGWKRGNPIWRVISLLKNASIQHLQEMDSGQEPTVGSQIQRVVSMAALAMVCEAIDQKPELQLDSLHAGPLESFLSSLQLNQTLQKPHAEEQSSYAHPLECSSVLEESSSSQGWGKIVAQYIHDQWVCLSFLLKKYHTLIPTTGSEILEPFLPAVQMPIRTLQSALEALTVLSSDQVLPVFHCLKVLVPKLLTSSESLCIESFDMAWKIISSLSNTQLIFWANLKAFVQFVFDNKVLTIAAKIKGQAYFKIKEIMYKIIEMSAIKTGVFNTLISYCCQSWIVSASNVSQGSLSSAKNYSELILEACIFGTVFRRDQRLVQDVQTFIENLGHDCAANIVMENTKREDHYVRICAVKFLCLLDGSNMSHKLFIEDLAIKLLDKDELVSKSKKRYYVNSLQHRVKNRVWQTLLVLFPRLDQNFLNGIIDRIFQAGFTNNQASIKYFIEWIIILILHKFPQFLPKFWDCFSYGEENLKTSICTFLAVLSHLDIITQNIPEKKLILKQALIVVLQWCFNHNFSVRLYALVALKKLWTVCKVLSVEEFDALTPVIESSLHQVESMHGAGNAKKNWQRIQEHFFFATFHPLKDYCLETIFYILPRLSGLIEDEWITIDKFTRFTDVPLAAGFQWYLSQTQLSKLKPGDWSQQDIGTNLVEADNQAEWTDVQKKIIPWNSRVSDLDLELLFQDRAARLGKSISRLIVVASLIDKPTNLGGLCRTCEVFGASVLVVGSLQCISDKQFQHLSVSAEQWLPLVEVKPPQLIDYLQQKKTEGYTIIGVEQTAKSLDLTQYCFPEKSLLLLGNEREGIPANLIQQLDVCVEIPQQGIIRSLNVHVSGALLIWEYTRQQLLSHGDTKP
Sequence of UniProt P84103 (P84103 whole entry, looked up): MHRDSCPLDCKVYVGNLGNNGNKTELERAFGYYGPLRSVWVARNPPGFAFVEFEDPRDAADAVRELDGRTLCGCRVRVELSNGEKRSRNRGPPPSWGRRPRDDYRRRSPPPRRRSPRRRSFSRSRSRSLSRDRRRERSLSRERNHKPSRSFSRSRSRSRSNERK
Sequence of UniProt P30626 (P30626 whole entry, looked up): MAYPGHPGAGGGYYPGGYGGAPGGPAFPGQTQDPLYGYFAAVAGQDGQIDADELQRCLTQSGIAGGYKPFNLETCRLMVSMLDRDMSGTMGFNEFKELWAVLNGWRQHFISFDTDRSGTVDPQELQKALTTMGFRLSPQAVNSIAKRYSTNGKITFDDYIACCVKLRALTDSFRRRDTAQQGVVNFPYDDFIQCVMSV
Sequence of UniProt Q13596 (Q13596 whole entry, looked up): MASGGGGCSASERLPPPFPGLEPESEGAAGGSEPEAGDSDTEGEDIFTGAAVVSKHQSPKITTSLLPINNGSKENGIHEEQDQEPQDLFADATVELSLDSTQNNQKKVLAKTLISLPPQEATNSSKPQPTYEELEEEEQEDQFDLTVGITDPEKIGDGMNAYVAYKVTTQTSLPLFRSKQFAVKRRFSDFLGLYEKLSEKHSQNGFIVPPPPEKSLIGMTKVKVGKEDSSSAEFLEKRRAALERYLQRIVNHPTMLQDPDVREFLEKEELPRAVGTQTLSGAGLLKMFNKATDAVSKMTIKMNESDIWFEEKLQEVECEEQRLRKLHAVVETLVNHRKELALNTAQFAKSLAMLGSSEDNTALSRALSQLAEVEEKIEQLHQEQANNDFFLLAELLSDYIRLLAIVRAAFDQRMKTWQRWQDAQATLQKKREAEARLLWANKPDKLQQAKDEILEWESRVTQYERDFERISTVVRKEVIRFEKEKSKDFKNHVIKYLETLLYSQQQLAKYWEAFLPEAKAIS

Compound in this assay: Cn1cc(-c2ccc3c(c2)CCN3C(=O)Cc2cccc(C(F)(F)F)c2)c2c(N)ncnc21
Nature of the assay: log2 fold change, soluble protein after heating vs DMSO (PISA); higher = thermal stabilisation; K562 cells, 10 uM, 30 min; active = over 0.2 and 3.5 SD of the protein, either way, in both replicates (recomputed). The essentials:
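Thermal stability values are relative to control samples and come from duplicates. They are expressed as log2 fold changes. For measurement, K562 cells (2×10^6 cells/mL) received 10 μM compound for 30 min, and aliquots were heated for 3 min over 48°C-58°C, pooled, and extracted at 4°C in PBS with 0.5% NP-40. Soluble protein, the supernatant after 21,000xg for 90 min, was quantified by TMTpro 16plex LC-MS/MS with equalised channel sums.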
On to STAT5B (UniProt P51692), for which the log2 fold change is 0.07.

As to STAT3 (UniProt P40763), the log2 fold change is -0.027.

Regarding STAM2 (UniProt O75886), the log2 fold change is 0.016. Regarding TIAL1 isoform 2 (UniProt Q01085), the log2 fold change was 0.009. The figure for SLC38A9 (UniProt Q8NBW4) is -0.017; for STAT5A (UniProt P42229) it is 0.

As for SNX5 (UniProt Q9Y5X3), the log2 fold change was 0.05. In the case of SMARCE1 (UniProt Q969G3), the log2 fold change was -0.056.

With SRSF3 (UniProt P84103), the log2 fold change is -0.199. For SMC5 (UniProt Q8IY18), the log2 fold change is 0.006. With SNX1 (UniProt Q13596), the log2 fold change is 0.07. TARBP1 (UniProt Q13395): the log2 fold change is 0.116. The result for STX17 (UniProt P56962) reads 0.071; that for SMARCAD1 isoform 2 (UniProt Q9H4L7), 0.088; that for TIMM10 (UniProt P62072), -0.05. The result for SPCS2 (UniProt Q15005) reads 0.053; that for SMAP2 (UniProt Q8WU79), -0.022.

For TK1 (UniProt P04183), the log2 fold change is 0.015.

Take TIMM44 (UniProt O43615): the log2 fold change was 0.026.

Regarding TIMM29 (UniProt Q9BSF4), the log2 fold change is -0.029. The result for SRI (UniProt P30626) reads 0.113; that for SORT1 (UniProt Q99523), 0.018; that for SLC7A6 (UniProt Q92536), 0.024.

Source of the values: the supplement of paper PMC10849652.
